Assay outcomes from PubChem.
F508del corr: F508del CFTR correction, initial screen, CFBE line, single point; CFBE cells, YFP halide quenching; stimulated with forskolin plus potentiator P3; % fluorescence drop versus neutral controls; activity (quench increase), % at 7.58 µM; hit rate 0.36% among 350,000;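 active = mean added fluorescence quench of at least 8% versus neutral control, with both replicates also reaching 8%; inconclusive = only one of the mean or replicate conditions met; inactive = mean below 8% and not both replicates reaching 8%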;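 note: cells transiently co-express mutant CFTR-F508del with the halide-sensitive YFP; corrector assay measuring rescue of mutant channel to the surface after 24 h compound exposure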
Wnt bcat act: Wnt/beta-catenin pathway activators, primary screen, cell-based, plate reader, single point. activation, % at 9.35 µM. AID 743398, 2014. Wnt/beta-catenin reporter cell assay, activator. hit rate 1.2% among 300,000; in the data active = activation above about 30%, passing the limit was not always enough; inconclusive = no clear call, values can overlap the other calls
GSIS activator: GLuc luminescence reporter in INS-1E cells, primary screen for activators of glucose-dependent secretion of insulin | INS-1E GLuc reporter insulin secretion, 2-3 h | activation, % at 16.6 µM | hit rate 0.61% among 370,000;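 active = lowest replicate activation of at least 40%, so every replicate reaches that level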
MITF act: activators of MITF-driven TRPM1 promoter reporter, primary screen, cell-based, SK-MEL-5, luciferase, single point; hit rate 0.75% among 300,000; SK-MEL-5 TRPM1-promoter luciferase, 24 h; % of positive control, neutral wells = 0; activation, % at 12.5 µM;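 active = mean activation of at least 80% with every replicate also reaching 80%; inconclusive = mean reaches 80% but some replicate falls short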
HIV Env fusion: inhibitors of HIV-1 Env-driven cell-cell fusion, primary screen, HeLa-JRFL effector, CEM21 target cells, luciferase. inhibition, % at 12.3 µM. hit rate 1.1% among 360,000;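 active = mean replicate inhibition score of at least 50 and every replicate individually at or above 50; inconclusive = only one of the two criteria met; inactive = mean below 50 and not all replicates reaching 50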
Of the large screens only hits and unclear results are named; the others gave an inactive call; [ ] = remark or other dose. Only some compounds are listed: those with a hit (about 2.7% of all), similar ones and a draw of the others.

CCOC(=O)c1c(C)oc2c1c1c(c3ccccc32)OCN(CCCC(=O)O)C1	Wnt bcat act 48
[N-]=[N+]=NCCCNC(=O)Nc1ccccc1	none (no result: Wnt bcat act, GSIS activator, MITF act)
C[C@@H]1C/C=C\C[C@H](c2ccc3c(c2)OCO3)NC(=O)[C@@H](c2ccccc2)CC(=O)N1	none (no result: F508del corr, Wnt bcat act, MITF act, HIV Env fusion)
Cc1ccc(S(=O)(=O)NCc2ccccc2)cc1C(=O)N1CCCCCCC1	HIV Env fusion 66
Cc1ccc(S(=O)(=O)N[C@H]2CC[C@@H](CCn3cc(-c4cccc(F)c4)nn3)O[C@H]2CO)cc1	none (no result: Wnt bcat act, MITF act)
C=CCn1c(C)nnc1SCC(=O)NC1CC1	HIV Env fusion 62
COC(=O)C1=C(C)N(Cc2ccc(C(F)(F)F)cc2)C(=NCc2ccccc2)NC1c1ccc(C(F)(F)F)cc1 (stereo not drawn)	GSIS activator 460 (no result: MITF act)
O=C(NNS(=O)(=O)c1ccccc1)c1cc2cc3ccccc3nc2s1	none (no result: F508del corr, GSIS activator)
Cc1cccc(NC(=O)c2sc3nc(N)c(C#N)cc3c2N)c1	MITF act 106 (no result: F508del corr, Wnt bcat act)
Cc1onc(-c2ccccc2)c1C(=O)N/N=C/c1ccc(Br)cc1	HIV Env fusion 56
Nc1nnc(CC(=O)N/N=C/c2ccc(-c3ccc(F)cc3)o2)s1	none (no result: MITF act)
Nc1ncnc(NC2CCS(=O)(=O)C2)c1[N+](=O)[O-] (stereo not drawn)	GSIS activator 65
C/C(=N\NC(=O)c1cc2c(s1)CCC(C)C2)c1ccncc1 (stereo not drawn)	none
C[C@@H]1CN([C@H](C)CO)C(=O)c2cc(NC(=O)Nc3cccc4ccccc34)ccc2O[C@@H](C)CCCCO[C@H]1CN(C)Cc1ccc(C(=O)O)cc1	none (no result: Wnt bcat act, MITF act)
C[C@H]1CN([C@@H](C)CO)C(=O)Cc2cc(NC(=O)CCCCCC(=O)Nc3ccccc3N)ccc2O[C@H]1CN(C)S(=O)(=O)c1ccc(Cl)cc1	none (no result: Wnt bcat act, MITF act)
O=C(C[C@@H]1CC[C@H]2[C@@H](COC[C@H](O)CN2Cc2cccc(Cl)c2)O1)NCC1CCCCC1	none (no result: Wnt bcat act, MITF act)
Cc1cc(C)n(-c2ccc3cccc(NS(C)(=O)=O)c3n2)n1	HIV Env fusion 60.4 (no result: F508del corr, Wnt bcat act, GSIS activator)
O=C(COC(=O)c1cccc(F)c1)Nc1ccc2c(c1)OCCO2	Wnt bcat act 31.6 (no result: HIV Env fusion)
O=C(Nc1ccccc1)N[C@@H]1CC[C@@H](CCNC(=O)c2ccccc2F)O[C@@H]1CO	none (no result: Wnt bcat act, MITF act)
C[C@@H]1CN([C@H](C)CO)C(=O)c2cc(C#Cc3ccccc3F)cnc2O[C@H]1CN(C)S(=O)(=O)c1ccccc1F	none (no result: Wnt bcat act, MITF act)
C[C@@H]1CCCCO[C@@H](CN(C)CC2CCCCC2)[C@H](C)CN([C@H](C)CO)C(=O)c2cc(NC(=O)Nc3ccc(F)cc3)ccc2O1	HIV Env fusion 75.1[16.7 µM] (no result: Wnt bcat act, MITF act)
CC(C)NC(=O)Nc1cccc2c1O[C@H](CN(C)Cc1ccncc1)[C@H](C)CN([C@H](C)CO)C2=O	none (no result: Wnt bcat act, MITF act, HIV Env fusion)
Cc1nc(-c2cc(-c3ccc(Cl)cc3)no2)cs1	Wnt bcat act 35.6
CN(C)CC1CCC/C(=C\c2ccc(OC(=O)/C=C/c3ccccc3)cc2)C1=O (stereo not drawn)	none
CCC(=O)Nc1ccc2c(c1)OC[C@@H](C)N(C(=O)c1ccc(F)cc1)C[C@H](C)[C@H](OC)CN(C)C2=O	none (no result: Wnt bcat act, MITF act)
O=C(NC(=S)Nc1ccccc1)c1cccs1	MITF act 101
CN1C(=O)c2cc(NC(=O)c3ccc(Cl)cc3)ccc2OC[C@H]2O[C@@H](CC(=O)O)CC[C@@H]21	none (no result: Wnt bcat act, MITF act)
Cc1cc(C(=O)Nc2cccc3c2O[C@H](CN(C)S(C)(=O)=O)[C@@H](C)CN([C@@H](C)CO)C3=O)n(C)n1	none (no result: Wnt bcat act, MITF act)
N#C/C(=C\c1cccs1)C(=O)NCC1CCCO1 (stereo not drawn)	Wnt bcat act 38.9 (no result: F508del corr, MITF act)
O=C(NCCN1C(=O)C2C3C=CC(C3)C2C1=O)Nc1ccc(Br)cc1 (stereo not drawn)	Wnt bcat act 37
Cc1cc(C)c2c(N)c(C(=O)Nc3ccc(C)c(C)c3)sc2n1	MITF act 126 (no result: GSIS activator)
C/C(=C/CCC(C)(O)C1CC[C@@]2(C)[C@@H]3CC=C4[C@@H](CC[C@H](O[C@H]5O[C@@H](CO)[C@H](O)[C@@H](O)[C@@H]5O)C4(C)C)[C@]3(C)C(=O)C[C@]12C)CO[C@@H]1O[C@H](CO)[C@@H](O)[C@H](O)[C@H]1O (stereo partly drawn)	HIV Env fusion 88.4
O=C(C[C@@H]1CC[C@@H]2[C@H](COC[C@@H](O)CN2CC2CCCCC2)O1)NCC1CC1	none (no result: Wnt bcat act, MITF act, HIV Env fusion)
Cc1ccc(/C(N)=N/OC(=O)/C=C/c2ccccc2)cc1	none (no result: F508del corr, GSIS activator, HIV Env fusion)
O=C(NCCCN1CCOCC1)c1sc2cc(Cl)ccc2c1Cl	F508del corr 11
CCn1c(C)nc2cc(C(=O)N/N=C(\C)c3ccccc3O)ccc21	MITF act 89.6
COc1ccc(-c2cc(C(=O)N3CCCCCC3)no2)cc1OC	GSIS activator 51 (no result: MITF act)
O=C(NC1Cc2ccccc2C1)[C@H]1[C@H](CO)[C@H]2Cn3c(cccc3=O)[C@H]2N1C(=O)c1ccccn1	none (no result: Wnt bcat act, MITF act, HIV Env fusion)
CN(C)C(=O)C[C@@H]1CC[C@@H]2[C@H](COC[C@H](O)CN2C(=O)C2CCCC2)O1	none (no result: Wnt bcat act, MITF act)
CC(C)(C)n1nnnc1C(c1cccs1)N1CCCC2(CCCCC2)C1 (stereo not drawn)	none (no result: HIV Env fusion)
C[C@H](CO)N1C[C@H](C)[C@@H](CN(C)Cc2ccc(Cl)c(Cl)c2)Oc2ccc(NS(=O)(=O)c3ccc(Cl)cc3)cc2CC1=O	none (no result: Wnt bcat act, MITF act)
CN(C(=O)c1ccco1)c1nc(-c2ccc(F)cc2)cs1	MITF act 80
CC(C)NC(=O)Nc1ccc2c(c1)C(=O)N([C@H](C)CO)C[C@H](C)[C@@H](CN(C)C(=O)Nc1ccc(C(F)(F)F)cc1)OCCCC[C@H](C)O2	none (no result: Wnt bcat act, MITF act)
COc1ccccc1CNC(=O)c1cc(-c2ccccc2C)n(CC2CC(c3cccc([N+](=O)[O-])c3)=NO2)n1 (stereo not drawn)	HIV Env fusion 59.8
CN(CC(=O)Nc1ccccc1Br)C(=O)c1ccc(COc2ccccc2)cc1	none
CN(C(=O)c1ccco1)c1nnc(-c2ccc(F)cc2)s1	MITF act 100
CSCc1cc(N2CCOCC2)nc(SCc2ccc(Cl)c(Cl)c2)n1	HIV Env fusion 63 (no result: F508del corr, Wnt bcat act)
CC(C)(C)NC(=O)CSc1nc(-c2ccccc2)c(-c2ccccc2)[nH]1	HIV Env fusion 64 (no result: F508del corr, Wnt bcat act)
Cc1noc(C)c1S(=O)(=O)Nc1ccc2c(c1)C(=O)N([C@H](C)CO)C[C@@H](C)[C@@H](CN(C)CC1CCCCC1)O2	none (no result: Wnt bcat act, MITF act)
CC1CCC(C(C)C)C(OCC(O)CNC(C)(C)C)C1 (stereo not drawn)	none
O=C(Nc1nc2ccc(F)cc2s1)c1cccs1	Wnt bcat act 57
CN1C(=O)c2cc(NC(=O)C3CCCC3)ccc2OC[C@H]2O[C@@H](CC(=O)NCC(F)(F)F)CC[C@H]21	none (no result: Wnt bcat act, MITF act, HIV Env fusion)
Cc1snc(SCC(=O)c2ccc(Cl)cc2)c1C#N	MITF act 125.8 (no result: F508del corr, Wnt bcat act, GSIS activator)
O=C(Nc1ccc(F)cc1)N[C@@H]1C[C@@H]2O[C@@H](CO)CC[C@@H]2O[C@@H]1CCc1ccc(-c2ccccc2)cc1	none (no result: Wnt bcat act, GSIS activator, MITF act, HIV Env fusion)
Cc1csc2ncnc(N3CCN(S(=O)(=O)c4cccc(C(F)(F)F)c4)CC3)c12	HIV Env fusion 57
S=C1Cc2ccccc2N1	HIV Env fusion 73
CC(=O)C1(C)N(O)C(C)(C)C(c2ccco2)=[N+]1[O-] (stereo not drawn)	HIV Env fusion 58 (no result: F508del corr, GSIS activator, MITF act)
CC1CCCCC12NC(=O)N(CC(=O)NCc1cccs1)C2=O (stereo not drawn)	none (no result: MITF act)
C[C@H]1CN([C@@H](C)CO)C(=O)c2cccc(NS(=O)(=O)c3ccc(Cl)cc3)c2O[C@H]1CN(C)Cc1ccc(Cl)c(Cl)c1	none (no result: Wnt bcat act, MITF act)
CCN1/C(=C/C=C/c2sc3ccccc3[n+]2CC)Sc2ccccc21	none (no result: F508del corr, Wnt bcat act, GSIS activator, HIV Env fusion)
Cn1nc(C(=O)NNC(=O)CCOc2ccc(C(C)(C)C)cc2)c2ccccc2c1=O	F508del corr 10.1 (no result: HIV Env fusion)
N#C[C@H]1[C@H](c2ccccc2C2=CCCC2)[C@@H](CO)N1C(=O)NC1CCCC1	none (no result: Wnt bcat act, MITF act, HIV Env fusion)
Cc1noc(C)c1S(=O)(=O)Nc1ccc2c(c1)CC(=O)N([C@H](C)CO)C[C@@H](C)[C@@H](CN(C)C(=O)Nc1ccc(C(F)(F)F)cc1)O2	none (no result: Wnt bcat act, MITF act)
O=C(C[C@@H]1CC[C@@H](NC(=O)c2cccc(F)c2)[C@@H](CO)O1)NCc1ccccc1	none (no result: Wnt bcat act, MITF act)
O=C1c2ccccc2C(=O)N1N=Cc1ccc2c(c1)OCO2	Wnt bcat act 52 (no result: MITF act)
